Laboratory results published in PubChem BioAssay AID602393 (Broad Institute, 2012).
About 7,000 (2%) of roughly 350,000 compounds were called active. Cut-off read from the data, not from the text of the source: active = activation above about 40%; inconclusive = no clear call, values can overlap the other calls; inactive = below that. The sample as a whole holds a higher share of actives than the screen did.

Assay: Bmi1 luciferase reporter increase in mESCs, primary screen, esBAF inhibitor project, mouse ES cells, Bmi1 luciferase knock-in, single point (AID 602393);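 note: 0% = median of the plate's neutral control wells and 100% = double that signal; a rise in the Bmi1 reporter signal indicates esBAF inhibition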
Details: 24 h, at 12.5 µM, stronger effect = higher value, 100% = twice the neutral-well signal

Reporter increase, inactive:
COCC1CCN(C(=O)c2ccc3oc(Cc4ccccc4)nc3c2)C1 (stereo not given) 22.8%
O=C(/C=C/c1ccco1)NC(=S)Nc1ccccc1Br 12.7%
CNC[C@@H]1Oc2ccc(NS(=O)(=O)c3c(C)noc3C)cc2CC(=O)N([C@@H](C)CO)C[C@@H]1C 1.22%
COc1ccc(CN(C)C[C@H]2OCCCC[C@H](C)Oc3ccc(NC(=O)NC4CCCCC4)cc3C(=O)N([C@@H](C)CO)C[C@@H]2C)cc1 2.7%
COc1ccc(C(C)(O)c2nc(-c3cc(F)cc(F)c3)cs2)cc1 (stereo not given) -4.23%
Cc1ccc(-c2noc(CNC(=O)c3ccoc3C)n2)cc1 1.49%
COc1ccc(CNC(=O)c2cc(=O)c3c(C)cc(C)cc3o2)cc1 1.4%
CCNC(=O)C[C@@H]1CC[C@H]2[C@@H](COc3ccc(NC(=O)c4ccccc4Cl)cc3C(=O)N2C)O1 2.25%
CCCN(C)C[C@H]1OCCCC[C@@H](C)Oc2ccc(NC(=O)CCC(F)(F)F)cc2C(=O)N([C@H](C)CO)C[C@H]1C 3.13%
C[C@@H]1CN([C@H](C)CO)C(=O)c2cc(-c3cccc(C#N)c3)cnc2O[C@H]1CN(C)C(=O)C1CCC1 -9.7%
O=C(COC(=O)Cc1ccc(Cl)cc1Cl)NCc1ccco1 -12.6%
O=C(Nc1cccc2ccccc12)c1[nH]c(-c2ccccc2)c2c1C(=O)N(C1CC1)C2=O -8.26%
Cc1ccc(S(=O)(=O)NCC(=O)Nc2ccc3c(c2)OCCO3)cc1 -6.84%
O=C(CN1CCN(c2ccc(F)cc2)CC1)Nc1cccc(C(F)(F)F)c1 -10.4%
O=C(COC(=O)c1cc(=O)[nH]c2ccccc12)NCc1cccc(Cl)c1 -2.45%
CCOc1ccc(-n2c(SCC(=O)OC)nc3sc4c(c3c2=O)CCN(C)C4)cc1 4.82%
Cc1csc(NC(=O)C2CCN(S(=O)(=O)c3ccccc3)CC2)n1 -5.46%
O=C(O)C[C@H]1C[C@@H]2c3cc(NC(=O)Nc4ccc(C(F)(F)F)cc4)ccc3O[C@@H]2[C@@H](CO)O1 2.29%
O=C(NCCCN1CCCCCC1)c1ccc(N2CCCC2=O)cc1 -4.86%
O=C(CCNC(=O)c1ccccc1Cl)NCc1ccco1 -4.58%
C[C@@H]1CN([C@@H](C)CO)C(=O)c2cc(N(C)C)ccc2O[C@@H](C)CCCCO[C@H]1CN(C)Cc1ccncc1 -3.61%
COc1cccc(NC(=O)C[C@@H]2CC[C@@H]3[C@H](COc4ccc(NC(=O)C5CCOCC5)cc4C(=O)N3C)O2)c1 1.18%
CCCn1nnc(NC(=O)COc2ccc(CC)cc2)n1 -6.66%
COCC(=O)Nc1ccc2c(c1)[C@H]1C[C@H](CC(=O)NCc3ccccn3)O[C@H](CO)[C@H]1O2 0.452%
Cc1noc(C)c1S(=O)(=O)N(C)C[C@@H]1Oc2ccc(NC(=O)Cn3cnnn3)cc2CC(=O)N([C@@H](C)CO)C[C@H]1C -6.08%
O=C(C[C@@H]1CC[C@H](NC(=O)C2CC2)[C@@H](CO)O1)NCc1ccncc1 -3.99%
CN(Cc1nc2ccccc2s1)C(=O)c1ccc(F)cc1 8.62%
CN1c2ccc(Br)cc2[C@H]2[C@H](CCN2S(=O)(=O)c2ccccc2)[C@@H]1CO 1.11%
COc1cccc(S(=O)(=O)N[C@@H]2CC[C@H](CCNC(=O)Cc3ccncc3)O[C@@H]2CO)c1 3.37%
CCOc1cc2ccccc2cc1C(=O)Nc1ccccn1 18.4%
Cc1c(C(=O)OCC(=O)N2CCCC2=O)oc2ccccc12 18.9%
O=C(NCc1ccc2c(c1)OCO2)c1ccc(Cl)s1 16.1%

Reporter increase, active:
CCCOc1cccc(C(=O)Nc2nnn(CCC)n2)c1 52.7%
Cc1nn(CCOc2ccccc2)c(=O)n1-c1ccccc1F 49.4%
COc1ccc2[nH]cc(CCN3C(=O)c4ccc(C(=O)O)cc4C3=O)c2c1 77%
C=CCNC(=O)c1ccc2c3n(nc2c1)-c1ccc(C)cc1CO3 56.5%
C[C@H](CO)N1C[C@H](C)[C@H](CN(C)C(=O)NC2CCCCC2)OCCCC[C@H](C)Oc2ccc(NC(=O)Nc3ccc4c(c3)OCO4)cc2C1=O 55.8%
C=C(C)CSc1nnc(-c2ccc(C)cc2)n1N 57.8%
CCN1C(=O)/C(=C2\SC(N3CCCCC3)=NC2=O)c2ccccc21 65%
O=C(CSCc1ccc(Cl)cc1)N1CCCCC1 47.9%
